In PubChem BioAssay (NCATS) one finds Potency and activity change, negative = cytotoxic data, which are given here for 40 compounds.

Inconclusive results are not listed. Entries that show only a call come without a potency. Active and inactive are the calls of the source. Calls follow the shape of the dose curve; as a rule, active = well fitted cell-killing curve with a large enough effect; inconclusive = small, poorly fitted or top-dose-only effect; inactive = no such curve, though single readings can be large or run the other way. *1 amine or outer side, *2 acyl side, *3 side chain or, on linkers, in order; H or OH if unused. Where a SMILES comes first, the peptide text is derived from it. Bridges are numbered along the chain shown (N, C = ends). [ ]: non-standard residue; d: D form. The star is where a group is joined. ξ: configuration not given here. X10 = NC1=NCCC(C(N[*:1])C(=O)[*:2])N1; ΔAla(3-NHCONH2) = NC(=O)NC=C(N)C(=O)O; ξβ3hOrn = NCCCC(N)CC(=O)*; Dap = NC[CH](N)C(=O)O
Potency is read from the fitted curve at half-maximal effect.

The nature of the experiment: qHTS of pediatric cancer cell lines to identify multiple opportunities for drug repurposing: Primary screen for Saos-2 cells (AID 1347097). Also: nearly all actives have a fitted effect of over 40% in size. The conditions noted are these: Saos-2 viability, CellTiter-Glo ATP luminescence, 48 h; series mostly up to 46 µM. The source says: Drug repurposing or repositioning has been offered as a strategy for drug development in oncology programs. This approach has special potential for childhood cancers and other rare or orphan diseases, where the expected return on new drug development has been a disincentive to pharmaceuticals. […] In this project we exploit the poly-pharmacology of drugs to discover new indications via phenotypic screening of a panel of 19 well-characterized cell lines derived from solid tumors seen in children and adolescents. The goal is to identify approved drugs with previously unrecognized anticancer properties that has the potential to reveal new mechanisms and biological processes involved in carcinogenesis or drug resistance. We employed a titration-based paradigm (quantitative high-throughput screening or qHTS), where all compounds were tested at multiple concentrations for their effect on cell viability. Concentration-response curves (CRCs) were derived directly from the primary screen, and both potency and efficacy values were used to identify compounds with robust bioactivity profiles. We screened the NIH Chemical Genomics Center (NCGC) Pharmaceutical Collection (NPC) and Mechanism Interrogation Plate (MIPE) small molecule collections of approved and investigational compounds against these cell lines; and measured metabolically active cells after 48 hours of compound treatment as a proxy for cell viability. […] Assay Submitter: Nathalia J. Martinez, National Center for Advancing Translational Sciences, National Institutes of Health, Rockville, MD, USA; email: natalia.martinez@nih.gov Shen, M et al. Quantitative high-throughput phenotypic screening of pediatric cancer cell lines identifies multiple opportunities for drug repurposing. Oncotarget 2017 Dec 19;9(4):4758-4772. PMID 29435139.
The cells were obtained from University of North Carolina (UNC), Pediatric Preclinical Testing Program (PPT), and Coriell Institute (CI). qHTS cell viability assay: Cells were assayed in growth media at a density of 500-1,000 cells/well. Five microliters of cells were dispensed into 1,536-well, white, solid-bottom, TC-treated plates (Greiner Bio One) using a multidrop dispenser and incubated at 37 degrees C, 5% CO2, under a humidified atmosphere for 5 hours. Twenty-three nanoliters of compounds and controls (neutral control DMSO or positive control bortezomib at final concentration of 2.3 µM) were subsequently transferred by Kalypsys pintool. For primary screens, the MIPE collection was tested at 11-point dilutions (final concentrations range from 0.78 nM to 46 µM) and the NPC collection at 8-point dilutions (final concentrations range from 0.59 nM to 46 µM). Compounds tested in follow-up screens were assayed at 11-point dilutions. Cells were incubated for 48 hours, followed by addition of 3 µL of CellTiter-Glo (Promega). After a 15 min incubation at room temperature, samples were analyzed for luminescence intensity using a ViewLux High-throughput CCD imager equipped with clear filters.
Regarding `NS(=O)(=O)c1ccc(N2CCCCS2(=O)=O)cc1`, the Potency result was “inactive”.
For `CC(Oc1c(Cl)cccc1Cl)C1=NCCN1` (stereo not given), the Potency result was “inactive”.
Same read-out and setting: to `CC(C)CCCC(C)NCCC(C)C` (stereo not given) belongs “inactive”; to `CCOC(=O)NNc1nncc2ccccc12`, “inactive”.
Same read-out and setting: to `C[C@]12CCC(=O)C=C1CC[C@@H]1[C@@H]2[C@@H](O)C[C@@]2(C)[C@H]1CC[C@]2(O)C(=O)COC(=O)CCC(=O)O` belongs “inactive”; to `CCCc1c2oc(C(=O)O)cc(=O)c2cc2c(=O)cc(C(=O)O)n(CC)c12`, “inactive”.
On the same count and under the same terms, to `O=C1Nc2ccccc2C1(c1ccc(O)cc1)c1ccc(O)cc1` belongs “inactive”; to `C[C@H](N)C(=O)N[C@@H](C)C(=O)NC1[C@H]2CN(c3nc4c(cc3F)c(=O)c(C(=O)O)cn4-c3ccc(F)cc3F)C[C@@H]12` (stereo not given in full), “inactive”; to `O=C1NCCN1CCN1CCC(c2cn(-c3ccc(F)cc3)c3ccc(Cl)cc23)CC1`, 21.1 µM (active).
As for `COC(=O)c1cc(Cl)c(NC(C)=O)cc1OC`, the Potency entry was “inactive”.
Take `NCCCC(N)CC(=O)NCC1NC(=O)C(CO)NC(=O)C(N)CNC(=O)C(C2CCN=C(N)N2)NC(=O)C(=CNC(N)=O)NC1=O` (stereo not drawn) (H-[Dap]S[Dap](ξβ3hOrn)[ΔAla(3-NHCONH2)][X10]; lactam 1-C; configuration not given here): the activity change, negative = cytotoxic was 29.1% [at 0.597 µM] (inactive).
Take `Cc1ccc2ccc(Cl)cc2n1`: the Potency entry is “inactive”.
The same measure, in the same setting: to `Cc1ccc(C(=O)C(=O)O)cc1C` belongs “inactive”; to `CCN(CC)CC(=O)OCC(=O)[C@@]1(O)CC[C@H]2[C@@H]3CCC4=CC(=O)CC[C@]4(C)[C@H]3[C@@H](O)C[C@@]21C`, “inactive”; to `Cc1oc(-c2ccccc2)nc1CCC(=O)c1ccc(CC2SC(=O)NC2=O)cc1` (stereo not given), “inactive”.
On to `Cc1cc(O)c(C)c(C)c1O`, for which the Potency result was “inactive”.
The same measure, in the same setting: to `CO[C@@H]1[C@@H](OC)[C@H](C)[C@@](O)(CC(=O)O)O[C@H]1[C@H](C)[C@H]1O[C@@]2(CC[C@@](C)([C@H]3CC[C@@](C)([C@@H]4O[C@@H]([C@H]5O[C@](C)(O)[C@H](C)C[C@@H]5C)C[C@@H]4OC4C[C@H](OC)[C@@H](OC)[C@H](C)O4)O3)O2)C[C@H](O)[C@H]1C` (stereo not given in full) belongs 5.31 µM (active); to `CCOC(=O)Cn1cccc1-c1nc(-c2ccc(OC)cc2)c(-c2ccc(OC)cc2)s1`, “inactive”; to `Clc1ccc2c(c1)Nc1ccccc1S2`, “inactive”.
Still for that read-out and setting: to `COC(=O)/C=C(/C)N` belongs “inactive”; to `OCCCc1ccccc1`, “inactive”; to `N=C(N)c1ccc(OCCCOc2ccc(C(=N)N)cc2)cc1`, “inactive”.
On the same count and under the same terms, to `CC(C)(C)C(=O)OCOC(=O)C1N2C(=O)CC2S(=O)(=O)C1(C)C` (stereo not given) belongs “inactive”; to `COc1ccc(/C(C)=C/C(=O)O)c(OC)c1`, “inactive”; to `O=C1NC(c2ccccc2)(c2ccccc2)C(=O)N1COP(=O)(O)O`, “inactive”.
For `COc1cc(C(=O)NC2CCCNC2)cc(OC)c1OC` (stereo not given), the Potency entry is “inactive”.
On the same count and under the same terms, to `O=C(O)CNC(=O)CNC(=O)CNC(=O)CSC(=O)c1ccccc1` belongs “inactive”.
For `CC(CCc1ccc2c(c1)OCO2)NN` (stereo not given), the Potency result is “inactive”.
On the same count and under the same terms, to `c1ccc2c(c1)CCc1ccccc1N2` belongs “inactive”; to `O=C1CC2(CCCC2)CC(=O)N1`, “inactive”; to `CCCCCOc1ccc(C2SC(=O)NC2=O)cc1OCC` (stereo not given), “inactive”.
Still for that read-out and setting: to `C[C@H]1C[C@H](O)c2ccsc2S1(=O)=O` belongs “inactive”; to `Cc1cc(OCCOCC[N+](C)(C)Cc2ccccc2)ccc1C(C)(C)CC(C)(C)C`, 13.3 µM (active).
The same measure, in the same setting: to `Oc1ccccc1-c1nnco1` belongs “inactive”.
As to `CC(=O)CC/C=C(\C)CC/C=C(\C)CC/C=C(\C)CCC=C(C)C`, the Potency result is “inactive”.
Take `CCOC(=O)N1CCC(n2c(=O)[nH]c3cc(Cl)ccc32)CC1`: the Potency entry is “inactive”.
For the compound `CCOC(=O)OCC/C(SC(=O)OCC)=C(\C)N(C=O)Cc1cnc(C)nc1N`, the Potency entry was “inactive”.
Same read-out and setting: to `C[C@H](CN1CCCC1)C(=O)c1ccc(C(F)(F)F)cc1` belongs “inactive”; to `CC(C)C(=O)Nc1cccc(C2CN3CCSC3=N2)c1` (stereo not given), “inactive”.
As for `Cc1ncc(CO)c(CO)c1O`, the Potency result was “inactive”.
